Measurements reported in PubChem BioAssay (EPA / NIEHS).
The source made the active and inactive calls. How the source made its calls: active means hit-call score of the fitted dose curve at least 0.9, where 1 is the maximum; inactive means score below 0.9.

Assay: CCTE_Harrill_HTTr_Apoptosis_MCF7: CCTE's 6-hour Apoptosis Assessment for the High-Throughput Transcriptomics (HTTr) Platform, in MCF-7 cells cultured in DMEM + 10% fetal bovine serum, Harrill Lab (AID 2284011)
Description: This is a cell-based assay that evaluates apoptosis using high content imaging to evaluate activation of caspase-3/7 using the CellEvent Caspase 3/7 Green detection reagent in 384-well format.One of seven assay components measured from the CCTE_Harrill_HTTr_Apoptosis assay. This was part of a full screening experiment. This is a cell-based assay that evaluates apoptosis in MCF-7 cells cultured in DMEM + 10% fetal bovine serum. High content imaging is used to evaluate activation of caspase-3/7 using the CellEvent Caspase 3/7 Green detection reagent. Measurements are taken at 6 hours after chemical dosing in 384-well format.The assay component endpoint CCTE_Harrill_HTTr_Apoptosis_MCF7 was analyzed with bidirectional fitting relation to DMSO as the negative control and baseline of activity. Using a type of viability reporter, gain-of-signal activity can be used to evaluate activation of caspase-3/7 using the CellEvent Caspase 3/7 Green detection reagent to understand changes in apoptosis. To generalize the intended target to other relatable targets, this assay endpoint is annotated to cell cycle, where the subfamily is apoptosis.
Chemicals were tested in MCF7 cells in an eight point dilution series with a six hour exposure duration.

outcome, inactive:
O=C(O)c1cccc(C(=O)O)n1, CCCCCCCCCCCCCCCCCC[N+](C)(C)Cc1ccccc1, CCC(C)c1ccccc1O (stereo not given), Oc1c(Cl)cc(Cl)cc1Sc1cc(Cl)cc(Cl)c1O, COc1cc(OC)nc(NC(=O)NS(=O)(=O)Nc2ccccc2C(=O)N(C)C)n1, O=c1cc(-c2ccccc2)oc2ccc3ccccc3c12, O=S(=O)(O)c1ccccc1, O=C(c1ccccc1)c1ccccc1, OCC(CO)(CBr)CBr, c1cnc2c(c1)ccc1cccnc12, CCCCCCCCC(C)=O, CC(C)(c1ccc(Oc2ccc(N)cc2)cc1)c1ccc(Oc2ccc(N)cc2)cc1, O=C1NS(=O)(=O)c2ccccc21, CC(=O)Nc1ccc(O)cc1, CC1=NN(c2ccccc2)C(=O)C1, C[C@]12CC[C@@H]3c4ccc(O)cc4CC[C@H]3[C@@H]1C[C@@H](O)[C@@H]2O, Cc1ccccc1C(OCCN(C)C)c1ccccc1 (stereo not given), O=C(O)C(=O)O, CC(C)(C)C1CCCCC1O (stereo not given), C=C(c1ccc(C(=O)O)cc1)c1cc2c(cc1C)C(C)(C)CCC2(C)C, CC(C)[C@@H]1CC[C@@H](C)C[C@H]1O, CC1CCC(CO)CC1 (stereo not given), Nc1ccc(O)c(C(=O)O)c1, NS(=O)(=O)O, CC(C)(C)c1ccc(O)c(O)c1, Cn1sccc1=O, CCCCC=O, C=CC(C)(CCC=C(C)C)OC(C)=O (stereo not given), CS(=O)(=O)c1ccc([C@@H](CC2CCCC2)C(=O)Nc2cnccn2)cc1Cl, CN(C)CCOC(c1ccccc1)c1ccccc1, Cc1ccc(N=Nc2c(O)ccc3ccccc23)c(C)c1, COC1=CC(=O)C[C@@H](C)[C@]12Oc1c(Cl)c(OC)cc(OC)c1C2=O, Nc1ccn([C@@H]2O[C@H](CO)[C@@H](O)C2O)c(=O)n1 (stereo not given in full), NC(=NCCCCCCN=C(N)/N=C(\N)Nc1ccc(Cl)cc1)/N=C(\N)Nc1ccc(Cl)cc1, CCCCCCCCCCCC, CCCCc1oc2ccccc2c1C(=O)c1cc(I)c(OCCN(CC)CC)c(I)c1, CC1COCc2cc3c(cc21)C(C)(C)C(C)C3(C)C (stereo not given), Cc1cc(Cc2cc(C)cc(C(C)(C)C)c2O)c(O)c(C(C)(C)C)c1, CCCCCCCCCCCCCCC, CN(Cc1cnc2nc(N)nc(N)c2n1)c1ccc(C(=O)N[C@@H](CCC(=O)O)C(=O)O)cc1
